# RE007 growth inh – qHTS Assay for Inhibitors of the HIV-1 protein Vpr; hit rate 0.21% among 360,000; AID 651644, 2012; S. pombe RE007 Vpr strain, BacTiter-Glo ATP luminescence, 24 h; Potency, µM (doses to about 92.2 µM), for inactives: at the top dose activity change, negative = less growth, hits mostly inhibitors; active means well fitted falling curve with a large enough effect; inconclusive means small, poorly fitted or top-dose-only effect; inactive means no such curve, though single readings can be large or run the other way; further: potency means the concentration at half of the fitted maximal effect; on the % scale 0 is the no-effect control and ±100 the full control effect; nearly all actives have a fitted effect of over 50% in size
#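 Fission yeast strain RE007, carrying one chromosomally integrated HIV-1 vpr copy, was seeded at OD 0.01 in PMG+AL medium with 23 nL pinned compound. After 24 h at 30 °C and 99% humidity, viability was read by BacTiter-Glo luminescence.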
# Shiga toxin inh – A qHTS for Small Molecule Inhibitors of Shiga Toxin | Vero cells, Shiga toxin protein synthesis inhibition reporter | inhibition, % at 38.7 µM | hit rate 9.2% among 290,000 | AID 2315, 2010; in the data active means inhibition mostly above about 28%, no sharp cut-off; inactive means mostly below about 43%; further: 0% is about no effect
# TbPYK inhibitor – qHTS of Trypanosoma Brucei Inhibitors | Potency, µM (titrated, usually from 76.8 µM), without a hit: at the top dose activity, negative = inhibition, hits mostly inhibitors | TbPYK enzyme, Kinase-Glo Plus ATP luminescence, 45 min | pyruvate kinase (Trypanosoma brucei), Q57TT1 | hit rate 0.12% among 410,000 | AID 624173, 2012; further: potency means the concentration at half of the fitted maximal effect; on the % scale 0 is the no-effect control and ±100 the full control effect; nearly all actives have a fitted effect of over 50% in size
#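 Luminescence from Kinase-Glo Plus, added after a 45-minute room-temperature reaction, served as the end-point read-out. The enzyme and substrate were preincubated with compound before ADP (130 uM final) initiated turnover. Concentration-effect curves came from normalized qHTS data.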
# FBPA Giardia inh – qHTS Assay for Inhibitors of Fructose-1,6-bisphosphate Aldolase from Giardia Lamblia. A8B2U2. hit rate 0.71% among 290,000. purified Giardia FBPA. AID 2451, 2010. Potency, µM (series often up to 59.6 µM), inactives show top-dose activity, negative = inhibition, most hits filed as inhibitors; further: potency means the concentration at half of the fitted maximal effect; on the % scale 0 is the no-effect control and ±100 the full control effect; nearly all actives have a fitted effect of over 55% in size
#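 Giardia FBPA (40 nM reagent) was preincubated 10 min at RT with compound (up to 57.5 uM final), then substrate plus GAPDH/TPI/NAD/arsenate coupling system with diaphorase/resazurin was added; resorufin fluorescence (525/598 nm) was read after 20 min.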
# LmPK inh – qHTS Assay for Inhibitors of Leishmania Mexicana Pyruvate Kinase (LmPK); purified LmPK, Kinase-Glo ATP luminescence, 1 h; Potency, µM (highest dose often 57.5 µM), inactives show at the highest dose activity change, negative = inhibition, usual class: inhibitors; hit rate 0.37% among 290,000; further: potency means the concentration at half of the fitted maximal effect; on the % scale 0 is the no-effect control and ±100 the full control effect
# Target sequence (Q27686 whole entry, looked up): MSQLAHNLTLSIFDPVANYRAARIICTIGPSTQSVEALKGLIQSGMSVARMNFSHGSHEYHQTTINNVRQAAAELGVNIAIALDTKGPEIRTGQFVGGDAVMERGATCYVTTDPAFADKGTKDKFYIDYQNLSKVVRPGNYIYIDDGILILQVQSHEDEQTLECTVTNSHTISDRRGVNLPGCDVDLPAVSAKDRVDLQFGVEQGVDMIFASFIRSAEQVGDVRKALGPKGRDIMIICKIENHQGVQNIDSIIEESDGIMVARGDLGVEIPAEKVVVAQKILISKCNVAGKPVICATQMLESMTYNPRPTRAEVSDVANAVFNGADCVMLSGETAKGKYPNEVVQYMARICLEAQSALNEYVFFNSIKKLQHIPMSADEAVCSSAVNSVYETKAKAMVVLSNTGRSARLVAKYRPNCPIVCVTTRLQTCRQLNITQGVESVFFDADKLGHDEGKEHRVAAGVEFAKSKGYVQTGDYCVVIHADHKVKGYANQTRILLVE
#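 qHTS format; LmPK 0.1 nM; substrates PEP 0.5 mM and ADP 0.1 mM. One-hour room-temperature incubation, then coupled luciferase luminescence; 0.5 nM enzyme wells mark activation.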
# Cycloheximide cs – Cycloheximide Counterscreen for Small Molecule Inhibitors of Shiga Toxin; cell reporter, cycloheximide protein synthesis inhibition counterscreen; max response, %; hit rate 12% among 300,000; AID 2314, 2010; in the data active means max response mostly above about 13%, no sharp cut-off; inactive means mostly below about 14%; further: read at 38.3 µM for the half of the compounds with a filed dose; 0% is about no effect
# The depositor's hits bear a star; i = inactive; ? = inconclusive; nt = not tested or not shown; [ ] = another dose, or the depositor's remark. Shown is part of a subset that was picked to be rich in hits. Unless noted, the call rests on the fitted dose curve; in most records, active means well fitted curve in the direction sought with a large enough effect; inconclusive means small, poorly fitted or top-dose-only effect, or another doubt; inactive means no such curve, though single readings can be large; an effect the other way counts as inactive or inconclusive.
SMILES,RE007 growth inh,Shiga toxin inh,TbPYK inhibitor,FBPA Giardia inh,LmPK inh,Cycloheximide cs
O=C(O)c1ccccc1C(=O)Nc1ccccn1,-3%,11,1%,-3%,1%,8
CCOC(=O)CN1C(=O)N[C@@H](c2cccc(C(F)(F)F)c2)[C@H](C(=O)OC)[C@H]1C,nt,nt,nt,8%[12.9 µM],-1%[11.5 µM],nt
CCN(CC)S(=O)(=O)c1cc(NC(=O)CSc2nccn2C)ccc1C,-13%,103*,1%,0%,5%,16*
Cc1ccc(CNCc2ccccc2Cl)cc1,-4%,22,4%,-8%,0%,16*
Cc1c(C(=O)N2CCC(C(=O)Nc3ccc(F)cc3)CC2)sc2nc[nH]c(=O)c12,nt,nt,-1%,nt,nt,nt
COc1cc(Cl)c(C)cc1NC(=O)CSC1=NCCS1,5%,nt,0%,nt,nt,nt
CCOC(=O)c1csc(NC(C)=O)n1,6%,28,1%,7%,2%,28*
CCn1nc(C)c(/C=N/NC(=O)Cn2nccc2C)c1C,-5%,72*,1%,5%,-2%,37*
COc1cnc(SCc2ccc(Cl)cc2)nc1Cl,-14%,19,-8%,8%,3%,10
CCOC(=O)N1CCN(C(=O)CSCC(=O)Nc2nc(-c3ccc(Cl)s3)cs2)CC1,10%,-15,0%,-5%,-1%,14*
COc1ccc(OCCN2CCC(C(=O)NC(c3ccc(F)cc3)c3ncccc3C)CC2)cc1 (configuration not stated),1%[18.4 µM],nt,-1%,nt,nt,nt
CCCCc1nc2c(c3c1C[C@H](C)OC3)CN(C(=O)N[C@H](C(=O)OC)C(C)C)CC2,nt,nt,nt,1%[12.9 µM],-1%[11.5 µM],nt
COc1cccc(C(=O)CN2C(=O)C(C)(C)Oc3ccc(C(=O)N4CCOCC4)cc32)c1,-8%,-4,-3%,9%,0%,-2
O=[N+]([O-])c1ccc(S(=O)(=O)N/N=C/c2cccs2)cc1,0%,27*,-12%,1%,-2%,20*
Nc1cccc2c3c(oc12)CCCC3,0%,11,-5%,?,0%,9.4*
Cc1cnc(NC(=O)Cc2c[nH]c3ccccc23)s1,18%,53,-17%,17%,9%,67*
O=C(/C=C/Nc1ccccc1C(=O)O)c1cccs1,15%,75*,-1%,-17%,?,33*
N#Cc1ccc2c(c1)C[C@]1(CCCCN3C(=O)c4ccccc4C3=O)Oc3cc(-c4ccccc4)oc(=O)c3[C@H]2O1,nt,i,nt,14%[12.9 µM],-9%[11.5 µM],-1
C/C(=N\NC(=O)C1CC1)c1ccc(NC(=O)c2ccc(Br)o2)cc1,nt,55*,nt,-1%,-3%,24*
CCc1nnc(NC(=O)Cc2c[nH]c3ccccc23)s1,6%,20,-3%,-19%,15%,2
O=C1/C(=C/c2ccccc2F)SC(=S)N1CCC(=O)N1CCCCC1CCO (configuration not stated),-5%,12,-6%,nt,6%,31*
CCOC(=O)c1ccc(CN(Cc2ccc(F)cc2)S(=O)(=O)c2cc(C(=O)Nc3cccc(C(F)(F)F)c3)ccc2F)cc1,nt,nt,4%,nt,nt,nt
CC(=O)c1ccc(N2CCN(S(=O)(=O)c3cc4[nH]c(=O)c(=O)[nH]c4cc3C)CC2)cc1,16%,24*,-2%,-16%,-7%,19*
O=C(N/N=C/C=C/c1ccccc1)C(O)c1ccccc1 (configuration not stated),-4%,nt,-17%,nt,nt,nt
CCOC(=O)C1(Cc2ccc(OC)cc2)CCN(C(=O)c2cc(C)on2)CC1,3%,18,0%,8%,0%,18*
SMILES,RE007 growth inh,Shiga toxin inh,TbPYK inhibitor,FBPA Giardia inh,LmPK inh,Cycloheximide cs
O=C(c1ccco1)N1CCC(c2nc3c(nnn3Cc3ccccc3Cl)c(=O)[nH]2)CC1,6%,-3,-7%,2%,-3%,-6
Cc1nnsc1S(=O)c1ccc(Cl)cc1 (configuration not stated),-2%,-6,4%,2%,-4%,-2
Cc1cc(C(=O)OCC(=O)c2ccc(Br)s2)no1,0%,-3,1%,0%,0%,2
CCCCc1ccc(NC(=O)COc2cccc3c(=O)n(C)ccc23)cc1,nt,nt,-2%,nt,nt,nt
CC(=O)c1cccc(NS(=O)(=O)c2cc(-c3onc(C)c3C)ccc2C)c1,nt,nt,-1%,nt,nt,nt
COC(C(=O)N/N=C(\C)c1ccc(C)cc1)c1ccccc1 (configuration not stated),-5%,19,-4%,10%,-2%,11*
c1coc(CNc2nc3ccccc3s2)c1,-16%,80*,-6%,9%,1%,51*
O=C(COC(=O)c1ccccc1Nc1ccc(SC(F)F)cc1)NC1CC1,-17%,75*,4%,-2%,-20%,73*
CN1C(=O)C(=Cc2ccc(OCCN(C)c3ccccn3)cc2)C(=O)N(C)C1=O,1%,37,-9%,0%,-5%,21*
Cc1nc(-c2ccc([N+](=O)[O-])cc2)sc1C(=O)O,-24%,36,-10%,9%,16µM*,20*
CC(C)C[C@H](NC(=O)CNC(=O)[C@@H]1CCCN1C(=O)[C@H](CCCNC(=N)N)NC(=O)[C@H](CC(=O)O)NC(=O)[C@@H](NC(=O)[C@H](CC(N)=O)NC(=O)[C@@H](NC(=O)[C@H](CC(=O)O)NC(=O)CNC(=O)[C@@H](NC(=O)[C@@H](NC(=O)[C@H](C)NC(=O)[C@@H](N)CCC(N)=O)[C@@H](C)O)C(C)C)C(C)C)[C@@H](C)O)C(=O)N[C@@H](CC(C)C)C(=O)N[C@@H](CC(=O)O)C(=O)N[C@@H](CC(C)C)C(=O)N[C@@H](CCCCN)C(=O)O,nt,8,nt,0%,nt,-3
O=C(NC1CC1)c1sc2ccccc2c1Cl,?,59*,-3%,nt,-1%,32*
COc1cc(Br)c(/C=C/c2ccc3cccc(O)c3n2)cc1OC,15%,2,-1%,10%,1%,11
O=C(COCc1cc(-c2ccc3c(c2)OCO3)on1)NCc1ccc(F)cc1,nt,nt,-6%,nt,nt,nt
O=C(NC(=S)Nc1ccccc1O)c1cccnc1,6%,nt,-11%,?,4%,-4
CN(CC(=O)Nc1ccc(Cl)c(Cl)c1)C(=O)CC1OC(=O)c2ccccc21 (configuration not stated),1%,nt,-2%,nt,nt,nt
Cc1ccc(C)c(/C=N/n2cc(-c3ccccc3)[nH]c2=S)c1,-4%,33,-22%,2%,2%,3
COc1ccc(NC(=O)c2c(NC(=O)C(F)(F)F)sc3c2CCCCC3)cc1,nt,nt,13%,nt,nt,nt
COc1cccc(NC(=O)C/C(C)=N/NC(=O)c2ccccc2Cl)c1,-14%,55*,0%,-3%,0%,25*
CCOC(=O)c1ccccc1NC(=O)c1cc2ccccc2o1,15%,65,4%,-1%,9%,6
COc1ccccc1-c1cccc(-c2nc(C(=O)Nc3nccs3)cc3c2[C@@H](CCO)N(C(=O)CC2CC2)C3)c1,5%,nt,2%,nt,nt,nt
O=C(COc1ccccc1)Nc1ccc2c(c1)nc1n2CCOC1,-12%,134*,-6%,18%,0%,20
O=C(COc1ccc2ccccc2c1Br)Nc1ncn[nH]1,-4%,76*,-4%,1%,-1%,32*
CCOc1ccc(C(C)NC(=S)NCc2ccc(F)cc2)cc1 (configuration not stated),12%,14,0%,-10%,-6%,-3
COCC(=O)Nc1nnc(Cc2ccc(OC)c(OC)c2)s1,0%,33,0%,-6%,7%,6
